Compound activity (PubChem)
Shiga toxin inh – A qHTS for Small Molecule Inhibitors of Shiga Toxin. Vero cells, Shiga toxin protein synthesis inhibition reporter. inhibition, % at 38.7 µM. 290,000 tested, 9.2% active. AID 2315, 2010; in the data active = inhibition mostly above about 28%, no sharp cut-off; inactive = mostly below about 43%; note: 0% is about no effect
Pf growth 96h – Primary qHTS for delayed death inhibitors of the malarial parasite plastid, 96 hour incubation; P. falciparum luciferase reporter growth, 96 h; Potency, µM (highest dose often 28.7 µM), without a hit: at the top dose activity change, negative = inhibition, actives largely listed as inhibitors; 320,000 tested, 6.9% active; note: potency is the fitted concentration of half-maximal effect; % is set by controls: 0 for no effect and ±100 for the full control effect
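Readout is luminescence from an integrated firefly luciferase in P. falciparum. Red cells, 2% hematocrit and 0.05% parasitemia final, were cultured with compound through two parasite generations (96 hours) at 37 C, 5% CO2.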
HCMV antiviral – qHTS Assay for inhibitors of the human cytomegalovirus (HCMV) | HFF cells, HCMV-luciferase reporter, 72 h; active compounds read low | activity change, negative = inhibition, % at 57.5 µM | 410,000 tested, 4.5% active; in the data active = activity change below about -60%; inconclusive = no clear call, values can overlap the other calls; inactive = above about -39%; note: % is set by controls: 0 for no effect and ±100 for the full control effect
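Luciferase read-out from HCMV-luciferase-infected HFFs (MOI 1 PFU/cell) 72 h post infection at 37C; compounds added after 16 h cell attachment; activity normalized between buffer-only basal and Salinomycin (10uM) inhibitor controls.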
CHX counter – Cycloheximide Counterscreen for Small Molecule Inhibitors of Shiga Toxin | cell reporter, cycloheximide protein synthesis inhibition counterscreen | max response, % | 300,000 tested, 12% active | AID 2314, 2010; in the data active = max response mostly above about 13%, no sharp cut-off; inactive = mostly below about 14%; note: read at 38.3 µM for the half of the compounds with a filed dose; 0% is about no effect
Pf growth 48h – Primary qHTS for delayed death inhibitors of the malarial parasite plastid, 48 hour incubation; P. falciparum luciferase growth in erythrocytes, 48 h; Potency, µM (top dose mostly 28.7 µM), inactives show at the top dose activity change, negative = inhibition, usual class: inhibitors; 310,000 tested, 5.9% active; AID 504832, 2011; note: potency is the fitted concentration of half-maximal effect; % is set by controls: 0 for no effect and ±100 for the full control effect
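Luminescence readout; reporter = integrated firefly luciferase in P. falciparum. RBC culture at 2% hematocrit, 0.1% parasitemia final, 37 C/5% CO2; decreased signal taken as growth inhibition.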
An asterisk follows results filed as active; i = inactive; ? = inconclusive; . = not tested or not shown; [ ] = dose if it differs, or a comment. Shown are actives, neighbours in structure and some others; about 20% of the full set was active somewhere. Unless noted, calls come from the whole dose curve; as a rule, active = well fitted inhibition curve with a large enough effect; inconclusive = small, poorly fitted or top-dose-only effect, or another doubt; inactive = no such curve, though single readings can be large or run the other way.

SMILES	Shiga toxin inh	Pf growth 96h	HCMV antiviral	CHX counter	Pf growth 48h
c1ccc(CCc2nn3c(-c4ccncc4)nnc3s2)cc1	18.0	-8.7%	?	6.0	?
COc1ccc(N(CC(=O)NCCSc2ccccn2)S(=O)(=O)c2ccc(C)cc2)cc1OC	-8.0	?	-60.3*	-4.0	?
Cc1ccc2c(N)c(C(=O)N(c3ccccc3)c3ccccc3)sc2n1	-13.0	?	-10.3	13.2	9.28µM*
Cc1ccc2c(CN(C)Cc3ccc(Cl)cc3Cl)cc(=O)oc2c1	-7.4	?	-28.7	-4.5	?
O=C(NCc1ccccc1)OC1CC2CC1[C@H]1CCCCN1C2=O (some centres not stated)	.	.	31.7	.	.
O=C(NNC(=O)c1ccc2c(=O)n3c(nc2c1)CCC3)c1cccc(Cl)c1	.	4.3%	2.8	.	20.5%
COc1cnn(-c2ccc(C)cc2)c(=O)c1Br	61.1	404.2%	32.6	39.3*	124.7%
CC12CCC3C(CC=C4CC(O)CCC43C)C1C/C(=C\c1cccc(F)c1)C2=O (configuration not stated)	-5.7	11.7µM*	-33.6	-2.7	?
CCOC(=O)c1c(C)[n+](-c2ccc(C)cc2)c(CC)c2cc(OC)c(OC)cc12	-4.6	0.738µM*	-81.3*	-8.2	0.828µM*
Cc1ccc(/C(N)=N/OC(=O)CSc2ccccc2)cc1	78.6*	19.8%	119.4	59.5*	i
CCc1ccc2c(c1)C1(NN=C(c3cccc4ccccc34)S1)C(=O)N2 (configuration not stated)	47.6*	-20.7%	?	16.0	2.94µM*
O=C1[C@@H]2CSCN2C(=O)CN1Cc1c(F)cccc1Cl	-3.7	18.0%	69.8	-2.6	2.0%
COC(=O)C1=C(N)Oc2cc(C)n(CCCn3ccnc3)c(=O)c2C1c1ccc(Cl)cc1 (configuration not stated)	-11.2	4.65µM*	19.2	-2.2	3.29µM*
CCOC(=O)C1(Cc2ccc(OC)cc2)CCN(C(=O)CN2CCOC2=O)CC1	16.7	13.3%	?	14.3	-15.0%
FC(F)(F)c1cccc(Sc2cc(C(F)(F)F)nc(-c3ccccn3)n2)c1	-16.3	?	-16.0	-0.9	0.0%
Cc1cccc(/C=N/NC(=O)c2ccc(NC(=O)c3ccc(Cl)cc3)cc2)n1	4.6	41.5%	7.0	10.9*	-15.6%
CCCn1c(N)c(N(CCOC)C(=O)c2ccccc2)c(=O)[nH]c1=O	-24.1	0.7%	-1.9	-8.5	13.8%
N/C(=N\OC(=O)c1cccc(Br)c1)c1ccc([N+](=O)[O-])cc1	11.1	33.0%	18.6	-2.7	38.6%
Cc1ccc(S(=O)(=O)N2CCC(=O)N(CCOCc3ccc(F)cc3)CC2)cc1	-13.2	?	8.5	-2.2	14.8%
N#Cc1ccc(C(=O)N2CCN(S(=O)(=O)c3ccc(Cl)s3)CC2)cc1	.	10.1%	21.4	.	?
Cc1cccc(-c2ncc(CN3CCN(C4CCCC4)C(CCO)C3)cn2)c1 (configuration not stated)	-9.1	15.9%	-9.1	-1.1	12.0%
O=C1C[C@@H](c2ccccc2Cl)N1S(=O)(=O)c1ccccc1[N+](=O)[O-]	2.0	.	.	-10.6	.
CC(=O)Nc1ccc2c(c1)nc(C)n2-c1ccccc1	35.9	?	13.0	12.6*	46.5%
COC(=O)CCN(C(=O)C1CCN(S(=O)(=O)c2c(C)noc2/C=C/c2ccccc2F)CC1)c1ccccc1	.	.	7.5	.	.
COc1cc(C(=O)NC(=S)NNC(=O)c2ccc3c(c2)OCO3)cc(OC)c1OC	39.0	-16.5%	27.3	-2.1	8.9%
SMILES	Shiga toxin inh	Pf growth 96h	HCMV antiviral	CHX counter	Pf growth 48h
O=C(Nc1ccc2c(c1)S(=O)(=O)N=C1CCCCCN12)c1ccccc1Cl	2.8	?	10.0	2.8	?
O=C(Nc1ccc(Cl)cc1)C1C2CCCCC21 (configuration not stated)	66.6*	5.5%	58.2	47.8*	39.5%
CCC(=O)Nc1nc(C)c(-c2csc(Nc3ccccn3)n2)s1	103.1*	6.1%	178.1	33.2*	13.2%
CN(C)c1ccc(NC(=O)Nc2cccc(Cl)c2)cc1	49.9*	13.7%	51.2	30.9*	4.3%
CCN(CC)C(=O)C1=C(C)N(Cc2ccccc2)C(=O)C(CC(=O)NCCc2ccccn2)C1 (configuration not stated)	.	.	17.1	.	.
ON=C1c2ccccc2-c2ccc(F)cc21	.	.	22.2	.	.
CC(=O)Nc1ccc(NC(=O)c2c(C)nn(-c3ccccc3)c2-n2cccc2)cc1	.	.	54.3	.	.
Cc1nn(-c2ccccc2)nc1CNC(=O)CC(C)(C)C	-4.4	24.9%	23.2	10.3	1.8%
CC(NC(=O)C12CC3CC(CC(O)(C3)C1)C2)c1ccccc1 (configuration not stated)	-12.8	46.7%	7.7	-1.5	38.5%
O=S(=O)(/N=C(/Nc1cccc2ccccc12)c1ccccc1)c1ccc(Br)cc1	1.5	4.15µM*	44.7	-3.3	12.9%
CCN1CCN(CCCNC(=O)c2csc3c2CCCCC3)CC1	-14.0	14.7µM*	5.8	-2.5	2.1%
CCc1c(C)sc2c1CCN(C(=O)Nc1ccc(F)c(Cl)c1)C2c1ccc(F)cc1 (configuration not stated)	.	.	-103.7*	.	.
COC(=O)c1ccccc1NC(=O)COC(=O)[C@H](C)NC(N)=O	14.3	?	-29.2	8.6	?
CCOC(=O)N1CCN(Cc2nc3c(c(=O)n(C)c(=O)n3C)n2Cc2cccc3ccccc23)CC1	27.6	8.28µM*	7.7	-2.3	11.7µM*
Cc1ccc(COC(=O)c2cccc(S(=O)(=O)N3CCCCCC3)c2)cc1	.	?	3.8	.	?
Cc1cc2c(n1-c1ccc(C(=O)O)cc1)CCCCC2	21.9	2.2%	.	4.2	-3.0%
CCCc1ccc(S(=O)(=O)N2CCC(Oc3ccc(-n4cnnn4)cc3)CC2)cc1	.	.	-37.2	.	.
CC1=CCC(C(=O)O)C(C(=O)NC2CCCCC2)C1 (configuration not stated)	-5.1	-18.2%	9.5	-1.8	10.8%
CS(=O)(=O)Nc1ccc(C(=O)N2CCCCC2)cc1	1.2	.	28.0	-1.8	19.9%
O=c1[nH]c2ccccc2nc1CCc1ccccc1	70.7*	96.4%	2.3	24.2*	51.8%
Cc1ccccc1NC(=O)c1c(NC(=O)c2ccco2)sc2c1CCC(C(C)(C)C)C2 (configuration not stated)	.	.	-6.6	.	.
Cc1ccc(Cl)c(NC(=O)COC(=O)c2ccccc2C(=O)c2ccc(Cl)c([N+](=O)[O-])c2)c1Cl	-10.3	-23.5%	-101.6*	-0.8	-28.9%
Cc1ccccc1NC(=O)CCC(=O)N/N=C/c1cccnc1	-2.4	?	-4.7	-3.6	?
CC(=O)Nc1ccc2c(c1)NC(=O)CC2	3.0	-49.9%[5.75 µM]	39.0	-2.5	-0.7%
COc1cc(NC(=O)c2cc(-c3cccs3)on2)cc(OC)c1OC	3.5	0.0%	38.0	13.8	23.4%
